Source: PubChem BioAssay (Sanford-Burnham Center for Chemical Genomics)
MPTP inh: permeability transition pore inhibition; inhibition, % at 10 µM; hit rate 1.4% among 360,000; isolated mouse mitochondria, Ca2+ swelling absorbance, 30 min;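 active = inhibition of 50% or more, scaled per plate between neutral and stimulator controls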;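 note: 0% = DMSO wells given calcium and 100% = 1 mM EGTA wells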
pCIP destab: lowers stability of the mouse p/CIP coactivator protein; Q05BA5; F442A p/CIP-EGFP cells, EGFP fluorescence, 16 h; decrease of EGFP signal, % at 10 µM; hit rate 0.01% among 290,000; AID 1984;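 active = EGFP signal decrease of at least 30% at 10 µM or well 3 SD below plate mean, unless failing retest; inactive = the rest, including hits failing retest or dose response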
FAS-TE inh: inhibitors of human fatty acid synthase thioesterase domain; P49327; recombinant FAS-TE, OMFH fluorogenic substrate, fluorescence endpoint; inhibition, % at 15 µM; hit rate 0.67% among 360,000;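 active = compounds whose normalised, plate-corrected inhibition of enzyme fluorescence in the single-dose primary screen is 50% or more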;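 note: 0% = DMSO with enzyme and 100% = substrate without enzyme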
GRIN3A LBD mod: modulates the human NR3A ligand-binding domain; NR3A LBD differential scanning fluorimetry, Tm shift; 0% = protein alone, 100% = glycine-bound protein; Tm shift relative to glycine control, % at 25 µM; hit rate 2.5% among 340,000;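 active = melting temperature shift of at least 10% of the positive control shift, at one fixed dose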
beta cell repl: inducers of beta-cell replication in MIN6 cells; proliferation, % at 10 µM; AID 2380; MIN6 cells proliferation, ATPlite luminescence, 48 h; cells starved in 0.2% serum; 100% = growth in 10% serum; hit rate 0.29% among 330,000;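 active = compounds whose signal lies at least 3.5 SD above the mean of all wells on their plate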;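 note: 0% = DMSO-treated cells in low-serum medium and 100% = 10% serum control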
* hit, by the source's call. Hits are enriched below; roughly 4.1% of the tested compounds scored in any of these assays.

O=C1C(Cc2ccccc2)Nc2ncnc(N3CCc4ccccc4C3)c2N1Cc1ccc(Cl)cc1 (stereo unspecified) was read as MPTP inh -1, FAS-TE inh 55*, GRIN3A LBD mod -30 and beta cell repl -8.
Screening Cc1cccc(CSc2nc(N)c(C#N)c(-c3cccs3)c2C#N)c1 returned MPTP inh 36, pCIP destab -23, FAS-TE inh 32, GRIN3A LBD mod 13* and beta cell repl -6.
For Cc1ccc(S(=O)(=O)NC(=O)COc2ccc([N+](=O)[O-])cc2)cc1 the results were MPTP inh 0, pCIP destab -16, FAS-TE inh 0, GRIN3A LBD mod 17* and beta cell repl 4.
Screening CCN1C(=O)[C@H]2[C@@H](c3ccc(C)cc3)N3C(=O)N(c4cccc(Br)c4)C(=O)[C@@]3(CC(C)C)[C@H]2C1=O returned MPTP inh 0, FAS-TE inh 32, GRIN3A LBD mod -8 and beta cell repl -3.
`NC(=O)N=Nc1c(O)[nH]c2ccc([N+](=O)[O-])cc12` gave MPTP inh 1, pCIP destab -12, FAS-TE inh 4, GRIN3A LBD mod -1 and beta cell repl 0.
`CCOC(=O)Cc1ccc(Nc2nc3cc(-c4sccc4C)sc3c(=O)n2C)cc1` gave MPTP inh 1 and FAS-TE inh 23.
CCCCCCn1c(N2CCN(c3cccc(Cl)c3)CC2)nc2c1c(=O)[nH]c(=O)n2C was read as MPTP inh -9, pCIP destab -6, FAS-TE inh 32, GRIN3A LBD mod 14* and beta cell repl -5.
For Cc1nn2c(-c3ccccc3)c(-c3ccccc3)nc2[nH]c1=O the results were MPTP inh 0, pCIP destab -13, FAS-TE inh -4, GRIN3A LBD mod 20* and beta cell repl -2.
For Cc1nn(-c2ccccc2)c(N2CCCC2)c1/C=N/NC(=O)c1ccccc1O the results were MPTP inh 26, pCIP destab 2, FAS-TE inh -7, GRIN3A LBD mod -4 and beta cell repl 0.
Cc1ccc(OCCOC(=O)c2sc(=S)n(C)c2C)cc1 was read as MPTP inh 0, pCIP destab -16, FAS-TE inh 58*, GRIN3A LBD mod -1 and beta cell repl -3.
For COC(=O)[C@@H](NC(=O)O[C@@H]1C(=O)c2ccc(OC)cc2O[C@H]1c1cccc(C(F)(F)F)c1)C(C)C the results were pCIP destab -2 and beta cell repl -4.
Screening CC(C)(C)c1cc(NC(=O)c2ccc(OC3CCCC3)cc2)no1 returned MPTP inh 2, pCIP destab 7, FAS-TE inh 11, GRIN3A LBD mod 15* and beta cell repl -1.
Cc1ccc(C)c(NC(=O)c2cc(-c3cc(C)ccc3O)n[nH]2)c1 was read as MPTP inh 0, pCIP destab -8, FAS-TE inh -6, GRIN3A LBD mod 15* and beta cell repl -2.
NC1=NC(=O)/C(=C/c2ccccc2OS(=O)(=O)c2ccc3ccccc3c2)S1 was read as MPTP inh 0, pCIP destab -1, FAS-TE inh -13 and GRIN3A LBD mod 18*.
Screening COc1cccc(/C=N/Nc2cc(Cl)nc(C)n2)c1O returned MPTP inh -2, pCIP destab -2, FAS-TE inh -3, GRIN3A LBD mod -1 and beta cell repl 1.
Screening Cn1cc([C@]2(O)C(=O)Nc3c(F)cccc32)c2ccccc21 returned MPTP inh 1.
O=C(NC(=S)NNC(=O)c1cccs1)c1ccco1 was read as MPTP inh 5, pCIP destab -4, FAS-TE inh -7, GRIN3A LBD mod -1 and beta cell repl -3.
For Cc1ccc(/C=C/C(=O)N2CCN(c3cccc(C(F)(F)F)c3)CC2)cc1 the results were MPTP inh 14, pCIP destab -3, FAS-TE inh 13, GRIN3A LBD mod 21* and beta cell repl 0.
`Cc1cnc2cc(Cl)c(Cl)cc2n1` gave MPTP inh 0, pCIP destab -3, FAS-TE inh 0, GRIN3A LBD mod 579* and beta cell repl -3.
`Cc1[nH]c2ccccc2c1SCC(=O)NNC(=O)Nc1ccc(OC(F)(F)F)cc1` gave MPTP inh 7, pCIP destab -8, FAS-TE inh 25, GRIN3A LBD mod 12* and beta cell repl -1.
`CN(C)S(=O)(=O)c1ccc(S(=O)(=O)Nc2ccc3c(c2)oc2ccccc23)cc1` gave MPTP inh 10, pCIP destab -10, FAS-TE inh 39, GRIN3A LBD mod 22* and beta cell repl -2.
C=CCOc1cccc(C(=O)N2CCC(CCC(=O)NC3CC3)CC2)c1 was read as MPTP inh -1, pCIP destab 8, FAS-TE inh -4, GRIN3A LBD mod 16* and beta cell repl 3.
COc1cc2c(cc1NC(=O)C(C)OC(=O)c1ccc(S(=O)(=O)Nc3ccccc3Cl)cc1)oc1ccccc12 (stereo unspecified) was read as MPTP inh 10, pCIP destab 14, FAS-TE inh 34, GRIN3A LBD mod 10* and beta cell repl -3.
For CC1CCN(S(=O)(=O)N2CCC(C(=O)NCc3cccs3)CC2)CC1 the results were MPTP inh 0, pCIP destab -14, FAS-TE inh -3, GRIN3A LBD mod 0 and beta cell repl -2.
Screening Cc1ccc(OCC(=O)N/N=C\c2ccc(O)cc2)c([N+](=O)[O-])c1 returned MPTP inh 4, pCIP destab 3, FAS-TE inh -4, GRIN3A LBD mod -1 and beta cell repl -3.
`O=C(NC(c1ccc(-c2ccccc2)cc1)c1cnccn1)C1CCN(CCOc2ccc(F)cc2)CC1` (stereo unspecified) gave MPTP inh 1 and FAS-TE inh 9.
Screening Cc1ccc(C(=O)NC(=S)Nc2ccc(NC(=O)c3cccc(Cl)c3)cc2)cc1 returned MPTP inh 15, pCIP destab 2, FAS-TE inh 0, GRIN3A LBD mod 35* and beta cell repl 0.
Screening CN(C)c1ccc(CNC(=O)C2(C)Cc3c(-c4cccc(C(N)=O)c4)ccnc3O2)cc1 (stereo unspecified) returned MPTP inh 0 and FAS-TE inh -5.
Screening O=C(CN1CCCC1)NC12CC3CC(CC(C3)C1)C2 returned MPTP inh -1, pCIP destab 3, FAS-TE inh -10, GRIN3A LBD mod 10* and beta cell repl -2.
For COc1cccc(CN2CCC2(C)C(=O)Nc2cnc3ccccc3c2)c1F (stereo unspecified) the results were MPTP inh 0 and FAS-TE inh 16.
Screening COc1cccc(C(O)c2nc(-c3ccccc3)cs2)c1 (stereo unspecified) returned MPTP inh 0 and FAS-TE inh 3.
Screening CCN1CCN(c2ccc(S(=O)(=O)N3CCCCC3)cc2N)CC1 returned MPTP inh 1, FAS-TE inh -10, GRIN3A LBD mod 0 and beta cell repl -2.
For CC1(C(=O)NS(C)(=O)=O)CCN1C(=O)C/C=C/c1ccccc1 (stereo unspecified) the results were MPTP inh -3 and FAS-TE inh -2.
